# Reference: PubChem BioAssay (NCATS)
# Results filed as inconclusive are left out. Calls of active or inactive are those of the source. Calls follow the shape of the dose curve; as a rule, active = well fitted cell-killing curve with a large enough effect; inconclusive = small, poorly fitted or top-dose-only effect, or effect the other way; inactive = no such curve, though single readings can be large or run the other way.
# Assay: Quantitative High-Throughput drug screen in 47 multiple myeloma cell lines against the NCATS MIPE library collection: Delta47_JCRB cell viability assay (AID 1918925; also: nearly all actives have a fitted effect of over 45% in size)
# Details: Delta47 myeloma viability, CellTiter-Glo ATP, 48 h; series mostly up to 45.8 µM
# How it was run: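 Steps: seed 500 cells per well; pin-transfer MIPE 4.0 library; incubate 48 h at 37C, 5% CO2, humidified; add CellTiter-Glo, 5 min room temperature; read luminescence.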
# Potency is read from the fitted curve at half-maximal effect.
row,SMILES,Potency
1,O=C(C=Cc1ccc(O)cc1)c1ccc(O)cc1O,13.2 µM (active)
2,CCc1cc(-c2n[nH]c(C)c2-c2ccc3c(c2)OCCO3)c(O)cc1O,7.43 µM (active)
3,CCCCCCCCCCCCCC(=O)N[C@H](CO)[C@H](O)c1ccc([N+](=O)[O-])cc1,18.7 µM (active)
4,COc1ccc(CCN(C)CCCOc2ccc(S(=O)(=O)c3[nH]c4ccccc4c3C(C)C)cc2)cc1OC,20.9 µM (active)
5,CCOc1ccccc1N=Nc1c(C)[nH]n(-c2nc(-c3ccccc3)cs2)c1=O,inactive
6,CC1(C)[C@H]2CC[C@]3(C)[C@@H](C(=O)C=C4[C@@H]5C[C@@](C)(C(=O)O)CC[C@]5(C)CC[C@]43C)[C@@]2(C)CC[C@@H]1O,inactive
7,CN(C(Cc1ccc(OS(=O)(=O)c2cccc3cnccc23)cc1)C(=O)N1CCN(c2ccccc2)CC1)S(=O)(=O)c1cccc2cnccc12 (stereo not given),5.26 µM (active)
8,COc1cc(Cl)cn2c(-c3cccc(NC4CNC4)n3)cnc12,20.9 µM (active)
9,CC(=O)OCC(=O)[C@@]1(O)CC[C@H]2[C@@H]3CCC4=CC(=O)C=C[C@]4(C)[C@@H]3[C@@H](O)C[C@@]21C,inactive
10,COc1cc2nc(-c3cc(F)ccc3O)nc(N[C@@H]3CNC[C@@H]3C(C)(C)O)c2cc1OC,2.64 µM (active)
11,Cc1nn(Cc2ccccc2Cl)c(C)c1CN(C)CC(O)COc1ccc(Cl)cc1 (stereo not given),18.7 µM (active)
12,C=C[C@@H]1CN2CCC1C[C@@H]2C(O)c1ccnc2ccc(OC)cc12 (stereo not given in full),inactive
13,CO[C@H]1/C=C\O[C@@]2(C)Oc3c(C)c(O)c4c(O)c(c5c(nc6cc(C)ccn65)c4c3C2=O)NC(=O)C(C)=CC=C[C@H](C)[C@H](O)[C@@H](C)[C@@H](O)[C@@H](C)[C@H](OC(C)=O)[C@H]1C,11.8 µM (active)
14,CN1CCC[C@H]1CCO[C@](C)(c1ccccc1)c1ccc(Cl)cc1,13.2 µM (active)
15,OC[C@H]1O[C@@H](Oc2ccc(O)cc2)[C@H](O)[C@@H](O)[C@H]1O,inactive
16,O=S(=O)(NCCNCC=Cc1ccc(Br)cc1)c1cccc2cnccc12,14.8 µM (active)
17,C=CC[N+]1([C@H]2C[C@H]3[C@@H]4CC[C@H]5C[C@H](O)[C@@H](N6CCOCC6)C[C@]5(C)[C@@H]4CC[C@]3(C)[C@H]2OC(C)=O)CCCC1,inactive
18,C=CCc1cccc(C=NNC(=O)CN2CCN(Cc3ccccc3)CC2)c1O,18.7 µM (active)
19,CC(C)Oc1cc(Nc2nc(N[C@@H](C)c3ccc(F)cn3)ncc2Cl)[nH]n1,8.33 µM (active)
20,CO[C@@H]1C(N(C)C(=O)c2ccccc2)C[C@H]2O[C@]1(C)n1c3ccccc3c3c4c(c5c6ccccc6n2c5c31)C(=O)NC4=O (stereo not given in full),1.87 µM (active)
21,CN(C)c1nc(Cc2ccc(NC(=O)c3ccc(C(F)(F)F)cc3)cc2)nc(N(C)C)c1CC(=O)O,inactive
22,CN[C@@H]1CN(c2ccc3c(=O)c(C(=O)O)cn(-c4nccs4)c3n2)C[C@@H]1OC,5.75 µM (active)
23,CC(C)C[C@@H](C(=O)N[C@H](C(=O)OC1CCCC1)c1ccccc1)[C@H](O)C(=O)NO,20.9 µM (active)
24,CCC(=O)OCC(=O)[C@@]1(OC(=O)CC)[C@@H](C)C[C@@H]2[C@H]3CCC4=CC(=O)C=C[C@]4(C)[C@@]3(F)[C@@H](O)C[C@@]21C,inactive
25,Cc1ccc2c(c1)c1c(n2CCc2ccc(C)nc2)CCN(C)C1,inactive
26,CNC(=O)[C@H](Cc1ccccc1)NC(=O)[C@H](CC(C)C)[C@H](CSc1cccs1)C(=O)NO,18.7 µM (active)
27,COc1c(C)cnc(Cn2cnc3c(Cl)nc(N)nc32)c1C,0.264 µM (active)
28,C[C@H]1COC2=C1C(=O)C(=O)c1c2ccc2c1CCCC2(C)C,14.8 µM (active)
29,OC[C@H]1O[C@@H](O[C@H]2[C@@H](O)[C@@](O)(CO)O[C@@H]2CO)[C@H](O)[C@@H](O)[C@@H]1O,inactive
30,CC(=O)NCCC(=O)N[C@@H](CCC(N)=O)C(=O)N[C@@H](CO)C(=O)N[C@@H](CCC(N)=O)C(=O)N[C@@H](CCC(N)=O)C(=O)N[C@H](C(=O)N[C@@H](Cc1ccccc1)C(=O)N[C@]1(C)CCCCCCC=CCCC[C@@](C)(C(=O)N[C@@H](CCC(N)=O)C(=O)N[C@@H](CC(N)=O)C(N)=O)NC(=O)[C@H](CC(C)C)NC(=O)[C@H](CC(C)C)NC(=O)[C@@H](CCCNC(=N)N)NC(=O)[C@H](Cc2c[nH]c3ccccc23)NC(=O)[C@H](CC(C)C)NC(=O)[C@H](CC(N)=O)NC1=O)[C@H](C)O,20.9 µM (active)
